Data from PubChem BioAssay (NCI).
About 83,000 compounds went through this panel and 20% of them were active in at least one assay; those are over-represented in the sample as a whole.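 In brief: 96-well plates, 48 h treatment, single concentration, percent growth endpoint.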 A number with no mark means an inactive call. The source made the active and inactive calls. Rule for the calls: active = growth percent below 10; inactive = the rest.

Experiments:
Test in all cases: NCI-60 one-dose screen, 48 h (100 = growth as untreated, 0 = no growth, -100 = all killed)
Conditions in all cases: 10 µM unless noted
T-47D breast = tested on: T-47D breast
BT-549 breast = tested on: BT-549 breast
MDA-MB-435 melanoma = tested on: MDA-MB-435 melanoma
SW-620 colon = tested on: SW-620 colon
MCF7 breast = tested on: MCF7 breast
HCT-116 colon = tested on: HCT-116 colon
HCC-2998 colon = tested on: HCC-2998 colon
KM12 colon = tested on: KM12 colon

SMILES | growth (T-47D breast) | growth (BT-549 breast) | growth (MDA-MB-435 melanoma) | growth (SW-620 colon) | growth (MCF7 breast) | growth (HCT-116 colon) | growth (HCC-2998 colon) | growth (KM12 colon)
Cc1oc(-c2ccccc2Cl)cc1C(=O)Nc1ccc(S(N)(=O)=O)cc1 | 83.2% | 104% | 102% | 108% | 92.7% | 102% | 103% | 101%
COC(=O)[C@]12CC[C@@H](C(/C=C/c3cccnc3)=N/O)[C@@H]1[C@H]1CC[C@@H]3[C@@]4(C)CC(=C/c5cccnc5)/C(=N/O)C(C)(C)[C@@H]4CC[C@@]3(C)[C@]1(C)CC2 | 27.3% | 22.8% | 36.2% | 45.5% | 25.6% | 18.9% | 45.9% | 37.7%
Cc1[c-]onc1C.Cc1[c-]onc1C.[Ag].[Ag].[NH-]S(=O)(=O)c1ccc(N=Nc2cc(N=Nc3ccc(S([NH-])(=O)=O)cc3)c3c(NC(=O)C(Cl)Cl)cccc3c2OC(=O)C(Cl)Cl)cc1 | -11.9% (active) | 94.6% | 74.3% | 58.1% | 35.7% | 71.9% | 107% | 71.5%
OCCNc1nc(Nc2ccc(Cl)c(Cl)c2)nc2ccccc12 | 67.9% | 77.8% | 50% | 28.6% | 30.3% | 29.7% | -37.9% (active) | 35.5%
Cn1cc(-c2nc(-c3c[nH]c4ncccc34)cs2)c2ccccc21 | 29.1% | 82.9% | 36.5% | 95.8% | 10.5% | 76.9% | 32.6% | 12.9%
C=C(C)[C@@H]1CC[C@]2(C(=O)NNC(=O)c3cccnc3)CC[C@]3(C)[C@H](CC[C@@H]4[C@@]5(C)CCCNC(C)(C)[C@@H]5CC[C@]43C)[C@@H]12 | 57.6% | 82.3% | 83.6% | 85.7% | 59% | 45.7% | 73.4% | 78.4%
COc1ccc(/C=C(\C#N)c2cc3ccccc3n2S(C)(=O)=O)cc1 | 96.2% | 86% | 6.05% (active) | 70.1% | 66.8% | 82.9% | 94% | 69%
CC[C@H](CC[C@@H](C)[C@H]1CC[C@H]2[C@@H]3/C(=C/c4cccnc4)C(=O)C4=CC(=O)CC[C@]4(C)[C@H]3CC[C@]12C)C(C)C | 47.7% | 91.3% | 99.7% | 93.7% | 51% | 61.9% | 98.8% | 97.1%
CC1(C)C(=O)/C(=C\c2ccccn2)C[C@]2(C)[C@H]3CC[C@@H]4[C@@H](C(=O)/C=C/c5ccccn5)CC[C@@]4(C)[C@]3(C)CC[C@@H]12 | 3.15% (active) | -13.6% (active) | 4.49% (active) | 0.595% (active) | 12% | -69.6% (active) | -79.7% (active) | -76.2% (active)
c1cc(N2CCCC2)c2nc(-c3[nH]ncc3Nc3ncnc4[nH]ccc34)[nH]c2c1 | 0.99% (active) | -37% (active) | -80.8% (active) | 2.01% (active) | -23% (active) | -9.45% (active) | -30.4% (active) | -20.4% (active)
N#Cc1cnc2cc(OC[C@@H](O)CO)c(NC(=O)CC3CSSC3)cc2c1Nc1ccc(OCc2cccc(F)c2)c(Cl)c1 | -60.9% (active) | -71% (active) | -85.2% (active) | -74.8% (active) | -58.8% (active) | -60.5% (active) | -78.2% (active) | -79.6% (active)
COc1ccc2nc(-c3c(-c4ccccc4)nc4ncccn34)[nH]c2c1 | 82.1% | 110% | 104% | 108% | 96.6% | 97.1% | 101% | 111%
COC(=O)C(N)CSC(c1ccccc1)(c1ccccc1)c1ccccc1 (centres undefined) | 23.9% | 54.6% | -58.7% (active) | 21.1% | 13.1% | 15.7% | 12.9% | 17.6%
COc1ccc(C(=O)c2ccc(C)cc2)c(OC)c1OC | 90% | 86.7% | -25.2% (active) | 33.6% | 72.2% | 58.4% | 75.9% | 47.2%
C=C1C(=O)O[C@H]2[C@H]1CC/C(COC(=O)NCCc1c[nH]c3ccccc13)=C\CC[C@@]1(C)O[C@@H]21 | -36.9% (active) | -12.9% (active) | 42% | -33.2% (active) | 6.64% (active) | -89.1% (active) | 94.7% | 89.6%
Nc1c(C(=O)Nc2c(Cl)cccc2Cl)sc2nc3c(cc12)CCCC3 | 69% | 90.1% | 5.24% (active) | 51% | 43.7% | 47.8% | 92.5% | 68.6%
CC[C@]12C=CCN3CC[C@@]4(c5cc([C@H]6CCC(=O)N6)c(OC)cc5N(C)[C@H]4[C@@](O)(C(=O)OC)[C@@H]1OC(C)=O)[C@@H]32 | 96.3% [2.5 µM] | 113% [2.5 µM] | 107% [2.5 µM] | 108% [2.5 µM] | 93.2% [2.5 µM] | 100% [2.5 µM] | 110% [2.5 µM] | 111% [2.5 µM]
Nc1c(C(=O)Nc2c(Cl)cccc2Cl)sc2nc3c(cc12)C(=O)CCC3 | 35.7% | 51.5% | -37.7% (active) | 44.5% | 19.3% | 42.9% | 69.1% | 30.5%
